Compound activity as filed in PubChem.
This is a sample that favours compounds with a hit; in the whole collection about 6.8% have one here.
PINK1 modulator: changes PINK1 expression | 0.2% of 410,000 active | Potency, µM (highest dose often 76.6 µM), without a hit: at the highest dose activation (PINK1 increase), actives largely listed as activators | PINK1 immunofluorescence, high-content cytometry, 24 h | AID 624263; active = well fitted activation curve with a large enough effect; inconclusive = small, poorly fitted or top-dose-only effect; cell line not stated here; also: % of control where 0% means no effect; nearly all actives have a fitted effect of over 65% in size
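PINK1 protein, normally rapidly degraded, was detected by immunofluorescence after 24 hour compound treatment of a stable cell line. Titration data (5 concentrations) came from laser-scanning cytometry, with CCCP-treated wells as controls.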
PTAP TSG101 blk: blocks PTAP/TSG101 interaction to inhibit HIV-1 budding | Fluorescence polarization, FITC-PTAP peptide / Tsg101 binding | Q99816 | 340,000 tested, under 10 active | Potency, µM (doses to about 115 µM), without a hit: at the top dose activity change, negative = inhibition, actives largely listed as inhibitors | AID 493005; active = well fitted inhibition curve with a large enough effect in the main read-out, with a control signal flat, not every such curve was filed as active; inconclusive = small, poorly fitted or top-dose-only effect, or effect the other way, or a change in a side signal; inactive = no such curve, though single readings can be large or run the other way; also: % of control where 0% means no effect
Target sequence (Q99816 whole entry, looked up): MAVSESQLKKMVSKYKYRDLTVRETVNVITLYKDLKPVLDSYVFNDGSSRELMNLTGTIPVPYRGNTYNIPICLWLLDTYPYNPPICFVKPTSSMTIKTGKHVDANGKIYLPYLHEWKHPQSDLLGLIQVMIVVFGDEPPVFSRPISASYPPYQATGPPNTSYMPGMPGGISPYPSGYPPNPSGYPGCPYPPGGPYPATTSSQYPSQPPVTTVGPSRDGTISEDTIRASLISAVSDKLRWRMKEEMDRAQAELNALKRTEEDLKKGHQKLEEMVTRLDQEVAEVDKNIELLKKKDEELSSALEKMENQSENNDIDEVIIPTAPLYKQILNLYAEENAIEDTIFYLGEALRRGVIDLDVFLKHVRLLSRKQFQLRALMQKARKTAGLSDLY
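Fluorescence anisotropy tracks displacement of a FITC-tagged PTAP peptide (50 nM) from the Tsg101 binding domain (10 uM), following a 20 min room-temperature incubation at pH 7.5.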
SW480 rereplic: induces DNA re-replication in SW480 colon adenocarcinoma cells. SW480 DNA re-replication, Hoechst DNA content imaging, 48 h. Potency, µM (top dose mostly 46.1 µM), inactives show at the highest dose re-replication activation, most hits filed as activators. 1.8% of 340,000 active; also: % of control where 0% means no effect; nearly all actives have a fitted effect of over 55% in size
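Treated cells incubate 48 hr (37 C, 5% CO2), are stained 40 min with Hoechst, and nuclear fluorescence is enumerated; a rise in nuclei with high DNA signal marks re-replication.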
KB-3-1 tox: kills parental KB-3-1 adenocarcinoma cells. AID 1347075. KB-3-1 viability, CellTiter-Glo ATP luminescence, 72 h. 1.4% of 400,000 active. Potency, µM (doses to about 46.1 µM), most hits filed as cytotoxic; also: % is scaled to controls: 0 for no effect and ±100 for the full control effect; nearly all actives have a fitted effect of over 60% in size
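KB-3-1 parental drug-naive adenocarcinoma cells in DMEM/10% FBS, incubated 72 h at 37 C with pin-transferred compounds across a concentration series. Viability by CellTiter-Glo luminescence; concentration-response curves fitted after normalization.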
MCF10A rereplic: inducers of DNA re-replication in MCF 10A breast cells; MCF 10A DNA re-replication, Hoechst nuclear intensity, 48 h; Potency, µM (series often up to 46.1 µM), for inactives: top-dose activity, positive = re-replication, hits mostly activators; 2.9% of 350,000 active; AID 624296; also: % of control where 0% means no effect; nearly all actives have a fitted effect of over 50% in size
KB-V1 cytotox: kills drug-selected multidrug resistant KB-V1 cells; KB-V1 MDR cells viability, CellTiter-Glo, 72 h; AID 1347076; 3.4% of 400,000 active; Potency, µM (top dose mostly 46.1 µM), actives largely listed as cytotoxic; also: % is scaled to controls: 0 for no effect and ±100 for the full control effect; nearly all actives have a fitted effect of over 60% in size
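Cells of the MDR subline KB-V1 are plated, dosed with compound at multiple concentrations, and incubated 72 h at 37 degrees C; CellTiter-Glo is then added and luminescence read after 10 min.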
Active calls of the source: *; i = inactive; ? = inconclusive; / = no result shown; ! = repeats disagree; [ ] = remark or other dose. Unless noted, calls follow the shape of the dose curve; as a rule, active = well fitted curve in the direction sought with a large enough effect; inconclusive = small, poorly fitted or top-dose-only effect, or another doubt; inactive = no such curve, though single readings can be large; an effect the other way counts as inactive or inconclusive. Potency is read from the fitted curve at half-maximal effect.

SMILES	PINK1 modulator	PTAP TSG101 blk	SW480 rereplic	KB-3-1 tox	MCF10A rereplic	KB-V1 cytotox
CCC(C)NC(=O)c1cc(-c2cccc(OC)c2)on1 (stereo not given)	1%	/	/	i	/	i
COc1ccc(C(CC(=O)NCc2ccccc2)N2Cc3ccccc3C2=O)cc1 (stereo not given)	0%	/	/	/	/	/
Cc1ccc(-c2nn(-c3ccccc3)cc2CN(Cc2ccccc2)C(=O)c2ccco2)o1	/	-13%	?	?	16µM*	?
C#CC[N+]1(CC#Cc2ccccc2)CCCCC1	-1%	-3%	-33%	i	-31%	i
CCOc1cc(/C=C/C(=O)c2ccc(O)cc2)ccc1OCC(=O)N(C)C	-2%	-1%	?	i	?	i
COc1ccc(CN2CCC3(CC2)c2ccccc2[C@@H](NC(=O)c2ccccc2)[C@@H]3O)cc1O	0%	/	/	/	/	/
COc1ccc(N=Nc2c(C)[nH][nH]c2=O)cc1	-1%	-6%	0%	?	0%	23µM*
O=C(Nc1ccc(F)cc1)Nc1cc(OCC(F)(F)F)cc(OCC(F)(F)F)c1	?	34%	?	6.5µM*	?	?
CCOC(=O)Nc1ccc2nc(-c3cscn3)[nH]c2c1	9%	/	/	2.6µM*	/	3.7µM*
CCOC(=O)c1cc2c(=O)n3ccccc3nc2n(CC2CCCO2)c1=NC(=O)c1cc(C)cc(C)c1 (stereo not given)	2%	/	/	?	/	?
Cc1ccc(CNC(=O)c2nc(-c3ccc(Cl)cc3)n3c2CCCCC3)cc1	2%	/	/	i	/	i
CC(=O)NN1C(=O)c2ccccc2NC1c1ccco1 (stereo not given)	-1%	-2%	?	i	-14%	i
O=C(CCS(=O)(=O)Cc1ccccc1)N1CCc2ccccc2C1	1%[38.3 µM]	-10%	-9%	i	0%	16µM*
COc1cccc(NC(=O)c2oc3ccc(S(=O)(=O)N4CCC5(CC4)OCCO5)cc3c2C)c1	9%	/	/	/	/	/
COc1ccc2nc(N/C(N)=N/C(=S)Nc3ccccc3)nc(C)c2c1	0%	1%	3%	?	13%	9.2µM*
O=C(CCC(=O)N1CC2CCCN2c2ccccc21)NCc1ccccc1 (stereo not given)	1%	/	/	i	/	i
Cc1ccc(Cn2c(SCC(=O)N3CC(=O)Nc4ccccc43)nc3ccccc3c2=O)cc1	2%	3%	/	i	20%	21µM*
Brc1cccc[n+]1CCCC[n+]1ccccc1Br	1%	/	/	i	/	i
O=C(NCCOc1ccc(F)cc1)c1ccccc1SCc1ccccc1	0%	0%	-11%	i	?	?
C=CCNC(=O)c1ccc(CN(c2ccc(OCC)cc2)S(=O)(=O)c2ccc(C)cc2)cc1	7%	-3%	?	?	26µM*	i
Cc1cc(C)c(NC(=O)Cn2nnc(-c3nc(-c4ccncc4)no3)c2N)c(C)c1	0%	/	/	/	/	/
O=C1CSC2(C(=O)N(Cc3ccccc3F)c3ccccc32)N1c1cccc(C(F)(F)F)c1 (stereo not given)	0%	/	/	18µM*	/	8.2µM*
Cc1ccsc1C1Cc2c(C(=O)NCc3cccnc3)c(=O)cc(C)n2-c2ccccc2S1 (stereo not given)	-1%	/	/	/	/	/
Cc1onc(-c2ccccc2Cl)c1C(=O)Nc1cccc(-c2nc3ncccn3c2C)c1	-1%[38.3 µM]	/	7%	i	?	8.2µM*
O=[N+]([O-])c1ccc(-c2cn3nc(-c4ccccc4)c(-c4ccccc4)nc3n2)cc1	2%	?	?	i	3.7µM*	i
SMILES	PINK1 modulator	PTAP TSG101 blk	SW480 rereplic	KB-3-1 tox	MCF10A rereplic	KB-V1 cytotox
O=C(Cn1cc([N+](=O)[O-])cn1)Nc1ccccn1	/	-3%	35%	i	-1%	i
Cc1ccc2c(c1)N(Cc1ccccc1)C(=O)C(C)O2 (stereo not given)	3%	/	/	i	/	i
O=C1[C@H]2C(c3ccccc3)=NN(c3ccccc3)[C@H]2C(=O)N1c1ccccc1	0%	-1%	-79%	?	0.65µM*	i
COc1ccc(N2CC(NC(=O)COc3ccccc3)CC2=O)cc1OC (stereo not given)	16%	/	/	i	/	?
O=C(Nc1ccc(Cl)cn1)Nc1ccccc1F	0%	-11%	-1%	i	14%	i
COc1ccc(CCN(C)Cc2cc(-c3cncnc3)ccc2O)cc1OC	1%	/	/	/	/	/
COC(=O)c1scc(S(=O)(=O)C(C)C)c1N/N=C(\C#N)C(=O)c1ccc(Cl)cc1	40µM*	-11%	0%	?	6%	?
COc1ccc(-c2nnc(SCC(=O)N3CCN(c4ccccc4)CC3)o2)cc1OC	0%	-4%	13%	i	12%	i
O=C(Nc1ccc(OCc2cc(=O)n3ccsc3n2)cc1)c1ccc(F)cc1	3%	/	/	i	/	?
O=C(CCC1CCCCC1)Nc1cc(Cl)ccc1N1CCOCC1	6%	1%	?	i	?	i
Nc1cc(Cc2ccccc2)ccc1O	0%	-8%	10%	i	?	18µM*
Cc1ccc(NC(=O)CN2C=NS(=O)(=O)c3ccccc32)cc1	0%	/	/	i	/	i
O=S(=O)(Nc1cc(F)ccc1F)c1ccc2[nH]c3c(c2c1)CCCC3	13%	/	/	i	/	i
CCOC(=O)c1c(C)oc2c1C(=O)c1ccccc1C2=O	1%	5%	3.7µM*	?	28%	i
COc1ccc(S(=O)(=O)c2nnn(-c3ccccc3F)c2C)cc1	1%	/	/	i	/	i
COCCNC(=O)c1sc2ncccc2c1-n1c(C)ccc1C	1%	/	/	i	/	i
CCOC(=O)N1CCN(C(=O)c2sc3nc(-c4ccc(F)cc4)cn3c2C)CC1	4%	0%	-5%	i	2%	7.3µM*
Cc1ccc2nc(SCC(=O)Nc3cccc([N+](=O)[O-])c3)[nH]c2c1	1%[38.3 µM]	/	0%	i	-2%	15µM*
COC(=O)CNC(c1ccccc1)c1cc(Cl)ccc1NC(=O)c1cccc(Cl)c1 (stereo not given)	9%	-1%	?	i	?	5.2µM*
COc1cc2oc3ccc(C#Cc4ccccn4)cc3c(=O)c2cc1OC	-1%	-3%	?	i	21µM*	?
Cc1ccc2c(c1)CCCN2C(=O)c1cccs1	1%[38.3 µM]	/	?	i	?	16µM*
N#C/C(=C/c1ccc(OCc2ccc(C(=O)O)cc2)cc1)C(=O)Nc1ccccc1	0%	-2%	-2%	i	0%	i
